Measured values taken from PubChem BioAssay AID1159580 (chemical genetic matrix, 2015).
In all, about 5,500 compounds went through this assay and about 2,000 (36%) were called active. Inconclusive results (about 18%) are left out. Cut-off read from the data, not from the text of the source: active = normalized growth mostly below about 0.91 (no sharp cut-off); inconclusive = no clear call, values can overlap the other calls; inactive = mostly above about 0.92. This is one part of the list.

Assay: chemical genetic growth profiling, strain panel (AID 1159580);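 note: tested at 20 µM; growth read once vehicle control cultures reached saturation at 30 °C; 1 = growth at the plate median or of vehicle wells; lower values mean less growth of the strain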
Conditions: S. cerevisiae deletion strains, growth OD

Measured: normalized growth

COc1cccc2c(C)cc(=O)[nH]c12
active: locus YBR231C, strain swc5, active compounds read low 0.909 | locus YDL192W, strain arf1, active compounds read low 0.887 | locus YDR101C, strain arx1, active compounds read low 0.908 | locus YDR195W, strain ref2 1.15 [resistant] | locus YDR392W, strain spt3, active compounds read low 0.641 | locus YDR502C, strain sam2, active compounds read low 0.875 | locus YER155C, strain BEM2 (second series), active compounds read low 0.786 | locus YGL086W, strain mad1, active compounds read low 0.889 | locus YGL240W, strain doc1, active compounds read low 0.843 | locus YGL253W, strain hxk2, active compounds read low 0.891 | locus YGR135W, strain pre9, active compounds read low 0.887 | locus YHR142W, strain chs7, active compounds read low 0.835 | locus YHR200W, strain rpn10, active compounds read low 0.919 | locus YJL095W, strain BCK1, active compounds read low 0.793 | locus YJL166W, strain qcr8, active compounds read low 0.891 | locus YKL009W, strain mrt4, active compounds read low 0.874 | locus YKR001C, strain vps1, active compounds read low 0.802 | locus YLL001W, strain dnm1, active compounds read low 0.893 | locus YLR330W, strain CHS5, active compounds read low 0.896 | locus YLR371W, strain rom2, active compounds read low 0.89 | locus YLR418C, strain cdc73, active compounds read low 0.715 | locus YML120C, strain ndi1, active compounds read low 0.911 | locus YMR263W, strain SAP30, active compounds read low 0.855 | locus YNL071W, strain lat1, active compounds read low 0.897 | locus YNL233W, strain BNI4, active compounds read low 0.827 | locus YOL006C, strain TOP1, active compounds read low 0.511 | locus YOR184W, strain ser1, active compounds read low 0.847 | locus YOR270C, strain vph1, active compounds read low 0.714 | strain wtn01, active compounds read low 0.881
inactive: locus YAL021C, strain ccr4, active compounds read low 1.01 | locus YAL026C, strain drs2, active compounds read low 0.972 | locus YAL030W, strain snc1, active compounds read low 0.977 | locus YBL061C, strain skt5, active compounds read low 0.938 | locus YBR009C, strain hhf1, active compounds read low 0.938 | locus YBR021W, strain FUR4, active compounds read low 1.07 | locus YBR023C, strain chs3, active compounds read low 0.928 | locus YBR171W, strain sec66, active compounds read low 0.963 | locus YBR229C, strain ROT2, active compounds read low 0.969 | locus YBR279W, strain paf1, active compounds read low 0.987 | locus YCL011C, strain gbp2, active compounds read low 0.924 | locus YCL016C, strain dcc1, active compounds read low 0.949 | locus YCL029C, strain bik1, active compounds read low 0.932 | locus YCL061C, strain MRC1, active compounds read low 0.956 | locus YCL069W, strain vba3, active compounds read low 0.98 | locus YCR088W, strain abp1, active compounds read low 0.972 | locus YDL005C, strain med2, active compounds read low 0.992 | locus YDL035C, strain GPR1, active compounds read low 0.958 | locus YDL040C, strain nat1, active compounds read low 0.972 | locus YDL074C, strain BRE1, active compounds read low 0.853 | locus YDL101C, strain DUN1, active compounds read low 0.941 | locus YDL134C, strain PPH21, active compounds read low 0.961 | locus YDL185W, strain tfp1, active compounds read low 0.933 | locus YDR001C, strain nth1, active compounds read low 0.957 | locus YDR069C, strain doa4, active compounds read low 0.971 | locus YDR137W, strain rgp1, active compounds read low 0.847 | locus YDR159W, strain sac3, active compounds read low 0.862 | locus YDR162C, strain NBP2, active compounds read low 0.881 | locus YDR297W, strain sur2, active compounds read low 0.974 | locus YDR318W, strain mcm21, active compounds read low 0.949 | locus YDR334W, strain swr1, active compounds read low 0.978 | locus YDR335W, strain msn5, active compounds read low 0.941 | locus YDR388W, active compounds read low 0.929 | locus YEL003W, strain gim4, active compounds read low 0.971 | locus YEL037C, strain rad23, active compounds read low 0.974 | locus YEL061C, strain CIN8 (second series), active compounds read low 0.969 | locus YEL061C, strain CIN8, active compounds read low 0.963 | locus YER015W, strain faa2, active compounds read low 0.986 | locus YER016W, strain bim1, active compounds read low 0.953 | locus YER110C, active compounds read low 0.946 | locus YER111C, strain swi4, active compounds read low 0.977 | locus YER155C, strain BEM2, active compounds read low 0.946 | locus YER167W, strain BCK2, active compounds read low 0.947 | locus YFR010W, strain ubp6, active compounds read low 0.975 | locus YGL078C, strain dbp3, active compounds read low 0.962 | locus YGL167C, strain pmr1, active compounds read low 0.982 | locus YGL173C, strain kem1, active compounds read low 0.962 | locus YGL227W, strain vid30, active compounds read low 0.961 | locus YGL248W, strain PDE1, active compounds read low 0.919 | locus YGR078C, strain PAC10, active compounds read low 0.904 | locus YGR252W, strain gcn5, active compounds read low 0.874 | locus YHR013C, strain ard1, active compounds read low 0.848 | locus YHR027C, strain rpn1, active compounds read low 0.984 | locus YHR030C, strain SLT2, active compounds read low 0.945 | locus YHR079C, strain IRE1 (second series), active compounds read low 0.933 | locus YHR094C, strain hxt1, active compounds read low 0.953 | locus YHR129C, strain ARP1, active compounds read low 0.936 | locus YIL066C, strain RNR3, active compounds read low 0.929 | locus YIL073C, strain SPO22, active compounds read low 0.812 | locus YIL125W, strain kgd1, active compounds read low 0.96 | locus YIR030C, strain dcg1, active compounds read low 0.954 | locus YJL092W, strain hpr5, active compounds read low 0.972 | locus YJL095W, strain BCK1 (second series), active compounds read low 0.965 | locus YJL115W, strain asf1, active compounds read low 0.981 | locus YJL129C, strain trk1, active compounds read low 0.966 | locus YJL134W, strain LCB3, active compounds read low 0.968 | locus YJL154C, strain vps35, active compounds read low 0.979 | locus YJL164C, strain tpk1, active compounds read low 0.949 | locus YJL168C, strain set2, active compounds read low 0.948 | locus YJL187C, strain SWE1 (second series), active compounds read low 0.908 | locus YJL187C, strain SWE1, active compounds read low 0.989 | locus YJR043C, strain POL32, active compounds read low 0.885 | locus YKL068W, active compounds read low 0.951 | locus YKL085W, strain MDH1 (second series), active compounds read low 0.941 | locus YKL085W, strain MDH1, active compounds read low 0.941 | locus YKL160W, strain elf1, active compounds read low 0.944 | locus YKR026C, strain gcn3, active compounds read low 0.972 | locus YKR091W, strain srl3, active compounds read low 0.981 | locus YLL026W, active compounds read low 0.952 | locus YLL041C, strain sdh2, active compounds read low 0.956 | locus YLR027C, strain aat2, active compounds read low 0.955 | locus YLR039C, strain RIC1, active compounds read low 0.697 | locus YLR058C, strain SHM2, active compounds read low 0.94 | locus YLR102C, strain apc9, active compounds read low 0.942 | locus YLR221C, strain rsa3, active compounds read low 0.949 | locus YLR258W, strain gsy2, active compounds read low 0.941 | locus YLR262C, strain YPT6 (second series), active compounds read low 0.887 | locus YLR262C, strain YPT6, active compounds read low 0.732 | locus YLR268W, strain sec22, active compounds read low 0.9 | locus YLR320W, strain mms22, active compounds read low 0.94 | locus YLR342W, strain FKS1 (second series), active compounds read low 0.838 | locus YLR342W, strain FKS1, active compounds read low 0.957 | locus YLR357W, strain rsc2, active compounds read low 0.974 | locus YLR370C, strain arc18, active compounds read low 0.932 | locus YLR384C, strain iki3, active compounds read low 0.981 | locus YML016C, strain PPZ1, active compounds read low 0.958 | locus YML032C, strain rad52, active compounds read low 0.948 | locus YML124C, strain tub3, active compounds read low 0.952 | locus YMR058W, strain fet3, active compounds read low 0.955 | locus YMR078C, strain ctf18, active compounds read low 0.937 | locus YMR125W, strain sto1, active compounds read low 0.959 | locus YMR129W, active compounds read low 0.958 | locus YMR205C, strain PFK2, active compounds read low 0.958 | locus YMR223W, strain ubp8, active compounds read low 0.942 | locus YMR231W, strain pep5, active compounds read low 1 | locus YMR307W, strain GAS1, active compounds read low 0.974 | locus YNL067W, strain RPL9B, active compounds read low 0.875 | locus YNL209W, strain ssb2, active compounds read low 0.991 | locus YNL248C, strain rpa49, active compounds read low 0.968 | locus YNL250W, strain rad50, active compounds read low 0.925 | locus YNL271C, strain bni1, active compounds read low 0.955 | locus YNL298W, strain CLA4, active compounds read low 0.978 | locus YNL307C, strain MCK1, active compounds read low 0.91 | locus YNL322C, strain KRE1 (second series), active compounds read low 0.977 | locus YNL322C, strain KRE1, active compounds read low 0.971 | locus YNR049C, strain mso1, active compounds read low 0.97 | locus YNR052C, strain pop2, active compounds read low 0.986 | locus YOL012C, strain htz1 1.3 | locus YOL147C, strain pex11, active compounds read low 0.945 | locus YOR001W, strain rrp6, active compounds read low 0.954 | locus YOR061W, strain CKA2, active compounds read low 0.965 | locus YOR069W, strain VPS5, active compounds read low 0.965 | locus YOR070C, strain gyp1, active compounds read low 0.965 | locus YOR080W, strain dia2, active compounds read low 0.983 | locus YOR083W, strain WHI5, active compounds read low 0.929 | locus YOR106W, strain vam3, active compounds read low 0.938 | locus YOR136W, strain idh2, active compounds read low 0.951 | locus YOR144C, strain elg1, active compounds read low 0.964 | locus YOR265W, strain rbl2, active compounds read low 0.966 | locus YOR290C, strain snf2, active compounds read low 0.891 | locus YOR316C, strain cot1, active compounds read low 0.937 | locus YPL051W, strain arl3, active compounds read low 0.938 | locus YPL055C, strain LGE1, active compounds read low 0.775 | locus YPL078C, strain atp4, active compounds read low 0.896 | locus YPL106C, strain sse1, active compounds read low 0.898 | locus YPL240C, strain hsp82, active compounds read low 0.959 | locus YPL241C, strain CIN2, active compounds read low 0.958 | locus YPR119W, strain clb2, active compounds read low 0.937 | locus YPR141C, strain kar3, active compounds read low 0.953 | locus YPR163C, strain tif3, active compounds read low 0.933 | locus YPR167C, strain met16, active compounds read low 0.959
